From PubChem BioAssay (EPA / NIEHS) come the findings set out here.

Structures are written as SMILES. Several values for one entry are separate records, joined by “and”; a condition that tells them apart may be missing. Identical values can stand only once. Some structures have more than one record in an assay (separate samples or runs), and their calls can disagree. Activity calls are given as the source filed them. How the source made its calls: active means hit-call score of the fitted dose curve at least 0.9, where 1 is the maximum; inactive means score below 0.9.

This assay can be described thus: BSK_3C_SRB: Viability Assessment in the BioMAP Diversity Plus: 3C Assay (AID 2283023).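 Further: fitted both ways against DMSO so a hit may be signal rise or drop.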 The conditions noted are these: primary human endothelial cells (HUVEC). Here is the method: BSK_3C is a cell-based, multiplexed-readout assay that uses umbilical vein endothelium, a human vascular primary cell, with measurements taken at 24 hours after chemical dosing in a 96-well plate.BSK_3C_SRB is an assay component measured in the BSK_3C assay. It measures 0.1% sulforhodamine related to cell death using Sulforhodamine staining technology.Data from the assay component BSK_3C_SRB was analyzed into 1 assay endpoint. This assay endpoint, BSK_3C_SRB, was analyzed with bidirectional fitting relative to DMSO as the negative control and baseline of activity. Using a type of viability reporter, gain or loss-of-signal activity can be used to understand changes in the signaling. Furthermore, this assay endpoint can be referred to as a primary readout, because this assay has produced multiple assay endpoints where this one serves a signaling function. To generalize the intended target to other relatable targets, this assay endpoint is annotated to the cell morphology intended target family, where the subfamily is cell conformation.
The levels of cell surface (or secreted, indicated by the prefix "s") biomarker endpoints were measured by ELISA. Overt cytotoxicity to cells in confluent adherent cultures (all systems other than the BT system) was assessed by measuring total protein levels using sulforhodamine B (SRB) staining in parallel cultures at the time of biomarker measurements, indicated as SRB endpoints. For proliferation assays for adherent cell types, individual cell types are cultured at sub-confluence and relative cell numbers quantified by SRB staining at time points optimized for each system (48 h: 3C and CASM3C systems; 72 h: BT and HDF3CGF systems; 96 h: SAg system). SRB was performed by staining cells with 0.1% SRB after fixation with 10% TCA and reading wells at 560 nm.Viability and proliferation of PBMC (T cells) was quantified by Alamar Blue reduction for the SAg and BT systems. For PBMC viability (referred to as PBMC Cytotoxicity within the assay endpoint names), cells were plated (75,000/well in a 96-well plate) and then chemical samples added for 1 h before addition of activators, SEB and TSST-1 (20 ng/mL final concentration each). Cells were incubated for 90 h. Then, Alamar Blue (20 uL/well) (Invitrogen, Cat DAL1100) was added for 6 h, and the plates were read with a fluorescence microplate reader at 546/580 nm (excitation/emission). For PBMC proliferation, cells were plated and activated as above but incubated for only 16 h prior to addition of Alamar Blue. Plates were read after 6 h.
On to `CC1=C(/C=C/C(C)=C/C=C/C(C)=C/C(=O)O)C(C)(C)CCC1`, for which the result was inactive.
On the same count and under the same terms, then `COCC(C)O` (stereo not given), with “inactive”.
Usually AC50 stands for the concentration at which the activity in the assay is half-maximal. As to `C#C[C@]1(O)CC[C@H]2[C@@H]3CCC4=CC(=O)CC[C@@H]4[C@H]3CC[C@@]21C`, the AC50 is 5.17 µM (active).
Consider `CCCCCCCCCCCCc1ccccc1S(=O)(=O)O`, for which the outcome was inactive.
Same read-out and setting: then `CCc1ccc(CCOc2ccc(CC3SC(=O)NC3=O)cc2)nc1` (stereo not given), with “inactive”.
Still for that read-out and setting: then `c1ccc2cc3c(ccc4ccccc43)cc2c1`, with “inactive”; and `c1ccc2c(c1)Cc1ccccc1-2`, with “inactive”.
Turning to `CCCCC(CC)COC(=O)CCCCC(=O)OCc1ccccc1` (stereo not given), the result was inactive.
For `OCCC(F)(F)C(F)(F)C(F)(F)C(F)(F)C(F)(F)C(F)(F)C(F)(F)C(F)(F)F`, the AC50 was 29.1 µM (active) and 19 µM (active); the result was inactive.
Consider `COCC(C)OCC(C)O` (stereo not given), for which the outcome was inactive.
The same measure, in the same setting: then `CCCCCCCC(=O)O`, with “inactive”; and `CN1CCC[C@H]1c1cccnc1`, with “inactive”.
`CC(=O)NC1(c2cccc(F)c2)CCN(CC[C@@]2(c3ccc(Cl)c(Cl)c3)CN(c3ccccc3)C(=O)CO2)CC1`: the AC50 is 21.6 µM (active).
For the molecule `COC(=O)CCCCC(=O)OC`, the outcome was inactive.
Same read-out and setting: then `CCCCCCCCOC(=O)CCCCCCCCC(=O)OCCCCCCCC`, with “inactive”; and `CCCCC(CC)COC(=O)CCCCC(=O)OCC(CC)CCCC` (stereo not given), with “inactive”.
With `c1ccc2c(c1)ccc1ccccc12`, the result was inactive.
Take `OCCC(F)(F)C(F)(F)C(F)(F)C(F)(F)C(F)(F)C(F)(F)F`: the AC50 is 57.7 µM (active) and the result was inactive.
In the case of `CCCOC(=O)c1ccc(O)cc1`, the result was inactive.
For the molecule `CCCCCCCCCCCCN1CCCC1=O`, the AC50 is 33.6 µM (active).
On to `CC(O)CO` (stereo not given), for which the outcome was inactive.
For `CCN(CC)CCNc1ccc(CNC=O)c2sc3ccc(OC)cc3c(=O)c12`, the AC50 was 17.7 µM (active).
`Oc1cc2ccccc2c2ccccc12`: the AC50 is 15.4 µM (active).
Take `CCCCCCCCCCCCCC[N+](C)(C)C`: the AC50 is 1.38 µM (active).
Same read-out and setting: then `CCC(=C(c1ccc(O)cc1)c1ccc(OCCN(C)C)cc1)c1ccccc1`, with 9.01 µM (active); and `Cc1cc(CCN2CCN(c3nsc4ccccc34)CC2)cc2c1NC(=O)CC2(C)C`, with 26.5 µM (active); and `Cc1oc(-c2ccccc2)nc1CCOc1ccc(C[C@H](Nc2ccccc2C(=O)c2ccccc2)C(=O)O)cc1`, with 14.9 µM (active).
As for `NC(=O)N1C(=O)C(C(=O)c2cc(Cl)cs2)c2cc(F)c(Cl)cc21` (stereo not given), the AC50 is 14 µM (active).
In the case of `NCC(F)(F)C(F)(F)C(F)(F)C(F)(F)C(F)(F)C(F)(F)C(F)(F)F`, the result was inactive.
Same read-out and setting: then `CCCCCCC(=O)O`, with “inactive”; and `OC1CCCCC1`, with “inactive”.
Still for that read-out and setting: then `CC(=O)CC(C)(C)O`, with “inactive”.
With `CCOC(=O)CC(O)(CC(=O)OCC)C(=O)OCC`, the result was inactive.
Take `CC#C[C@]1(O)CC[C@H]2[C@@H]3CCC4=CC(=O)CCC4=C3[C@@H](c3ccc(N(C)C)cc3)C[C@@]21C`: the AC50 is 30.5 µM (active).
`CC(C)(C)c1cccc(C(C)(C)C)c1O`: the result was inactive.
Still for that read-out and setting: then `CCCCCCCCCCCCCCCS(=O)(=O)Oc1ccccc1`, with “inactive”; and `CC[C@H](C)[C@@H](C(=O)O)n1sc2ccccc2c1=O`, with “inactive”; and `C[C@@H]1C[C@H]2[C@@H]3CCC4=CC(=O)C=C[C@]4(C)[C@@]3(F)[C@@H](O)C[C@]2(C)[C@@]1(O)C(=O)COP(=O)(O)O`, with “inactive”.
